# Results filed as inconclusive are left out. Calls of active or inactive are those of the source. How the source made its calls: active means hit-call score of the fitted dose curve at least 0.9, where 1 is the maximum; inconclusive means response in the unintended direction; inactive means score below 0.9.
# What was measured:
# [1] = molecular target: Serine/threonine-protein phosphatase PP1-alpha catalytic subunit (Homo sapiens) (UniProt P62136); test: NVS_ENZ_hPPP1CA: NovaScreen (NVS) Enzymatic Assay for human Protein Phosphatase 1 Aatalytic subunit Alpha (PPP1CA) (AID 2283200)
# Procedure, shortened: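 Recombinant enzyme activity read by fluorescence with electrophoretic mobility shift separating substrate from product, 1.33 h after dosing; loss of signal vs DMSO baseline. Primary screen in duplicate at 25 uM; actives retested in concentration-response up to 50 uM.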
# [2] = molecular target: Tyrosine-protein phosphatase non-receptor type 12 (Homo sapiens) (UniProt Q05209); test: NVS_ENZ_hPTPN12: NovaScreen (NVS) Enzymatic Assay for human Protein Tyrosine Phosphatase Non-receptor Type 12 (PTPN12) (AID 2283204)
# Tyrosine-protein phosphatase non-receptor type 12 (Homo sapiens), sequence (Q05209 whole entry, looked up): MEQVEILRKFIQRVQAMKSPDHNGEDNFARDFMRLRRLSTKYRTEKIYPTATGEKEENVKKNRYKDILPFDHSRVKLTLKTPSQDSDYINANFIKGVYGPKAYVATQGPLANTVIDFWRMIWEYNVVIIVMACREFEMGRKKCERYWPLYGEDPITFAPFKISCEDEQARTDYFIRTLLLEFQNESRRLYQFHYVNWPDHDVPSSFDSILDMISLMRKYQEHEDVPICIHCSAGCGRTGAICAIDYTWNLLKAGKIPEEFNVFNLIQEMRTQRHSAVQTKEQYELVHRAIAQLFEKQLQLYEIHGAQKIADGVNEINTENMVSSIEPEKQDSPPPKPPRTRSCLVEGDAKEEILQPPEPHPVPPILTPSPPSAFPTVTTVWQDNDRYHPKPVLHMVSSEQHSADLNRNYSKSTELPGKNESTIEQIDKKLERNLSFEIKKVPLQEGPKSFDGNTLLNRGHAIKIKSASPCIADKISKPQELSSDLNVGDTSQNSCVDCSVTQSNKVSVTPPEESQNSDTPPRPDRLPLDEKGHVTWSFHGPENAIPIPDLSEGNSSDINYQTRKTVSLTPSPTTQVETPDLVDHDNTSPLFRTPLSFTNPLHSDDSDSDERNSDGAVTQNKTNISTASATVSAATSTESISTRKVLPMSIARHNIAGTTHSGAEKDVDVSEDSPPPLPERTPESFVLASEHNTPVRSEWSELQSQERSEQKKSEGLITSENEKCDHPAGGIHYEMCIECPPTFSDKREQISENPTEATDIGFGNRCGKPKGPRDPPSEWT
# Procedure, shortened: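 Single-concentration duplicates (25 uM) preceded singleton concentration-response up to 50 uM for chemicals passing threshold. Cell-free recombinant PTPN12 activity was read 1.33 h after dosing via fluorescence after mobility-shift separation; loss of signal versus DMSO.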
# [3] = molecular target: Tyrosine-protein phosphatase non-receptor type 13 (Homo sapiens) (UniProt Q12923); test: NVS_ENZ_hPTPN13: NovaScreen (NVS) Enzymatic Assay for human Protein Tyrosine Phosphatase Non-receptor Type 13 (PTPN13) (AID 2283205)
# Tyrosine-protein phosphatase non-receptor type 13 (Homo sapiens), sequence (Q12923 whole entry, looked up): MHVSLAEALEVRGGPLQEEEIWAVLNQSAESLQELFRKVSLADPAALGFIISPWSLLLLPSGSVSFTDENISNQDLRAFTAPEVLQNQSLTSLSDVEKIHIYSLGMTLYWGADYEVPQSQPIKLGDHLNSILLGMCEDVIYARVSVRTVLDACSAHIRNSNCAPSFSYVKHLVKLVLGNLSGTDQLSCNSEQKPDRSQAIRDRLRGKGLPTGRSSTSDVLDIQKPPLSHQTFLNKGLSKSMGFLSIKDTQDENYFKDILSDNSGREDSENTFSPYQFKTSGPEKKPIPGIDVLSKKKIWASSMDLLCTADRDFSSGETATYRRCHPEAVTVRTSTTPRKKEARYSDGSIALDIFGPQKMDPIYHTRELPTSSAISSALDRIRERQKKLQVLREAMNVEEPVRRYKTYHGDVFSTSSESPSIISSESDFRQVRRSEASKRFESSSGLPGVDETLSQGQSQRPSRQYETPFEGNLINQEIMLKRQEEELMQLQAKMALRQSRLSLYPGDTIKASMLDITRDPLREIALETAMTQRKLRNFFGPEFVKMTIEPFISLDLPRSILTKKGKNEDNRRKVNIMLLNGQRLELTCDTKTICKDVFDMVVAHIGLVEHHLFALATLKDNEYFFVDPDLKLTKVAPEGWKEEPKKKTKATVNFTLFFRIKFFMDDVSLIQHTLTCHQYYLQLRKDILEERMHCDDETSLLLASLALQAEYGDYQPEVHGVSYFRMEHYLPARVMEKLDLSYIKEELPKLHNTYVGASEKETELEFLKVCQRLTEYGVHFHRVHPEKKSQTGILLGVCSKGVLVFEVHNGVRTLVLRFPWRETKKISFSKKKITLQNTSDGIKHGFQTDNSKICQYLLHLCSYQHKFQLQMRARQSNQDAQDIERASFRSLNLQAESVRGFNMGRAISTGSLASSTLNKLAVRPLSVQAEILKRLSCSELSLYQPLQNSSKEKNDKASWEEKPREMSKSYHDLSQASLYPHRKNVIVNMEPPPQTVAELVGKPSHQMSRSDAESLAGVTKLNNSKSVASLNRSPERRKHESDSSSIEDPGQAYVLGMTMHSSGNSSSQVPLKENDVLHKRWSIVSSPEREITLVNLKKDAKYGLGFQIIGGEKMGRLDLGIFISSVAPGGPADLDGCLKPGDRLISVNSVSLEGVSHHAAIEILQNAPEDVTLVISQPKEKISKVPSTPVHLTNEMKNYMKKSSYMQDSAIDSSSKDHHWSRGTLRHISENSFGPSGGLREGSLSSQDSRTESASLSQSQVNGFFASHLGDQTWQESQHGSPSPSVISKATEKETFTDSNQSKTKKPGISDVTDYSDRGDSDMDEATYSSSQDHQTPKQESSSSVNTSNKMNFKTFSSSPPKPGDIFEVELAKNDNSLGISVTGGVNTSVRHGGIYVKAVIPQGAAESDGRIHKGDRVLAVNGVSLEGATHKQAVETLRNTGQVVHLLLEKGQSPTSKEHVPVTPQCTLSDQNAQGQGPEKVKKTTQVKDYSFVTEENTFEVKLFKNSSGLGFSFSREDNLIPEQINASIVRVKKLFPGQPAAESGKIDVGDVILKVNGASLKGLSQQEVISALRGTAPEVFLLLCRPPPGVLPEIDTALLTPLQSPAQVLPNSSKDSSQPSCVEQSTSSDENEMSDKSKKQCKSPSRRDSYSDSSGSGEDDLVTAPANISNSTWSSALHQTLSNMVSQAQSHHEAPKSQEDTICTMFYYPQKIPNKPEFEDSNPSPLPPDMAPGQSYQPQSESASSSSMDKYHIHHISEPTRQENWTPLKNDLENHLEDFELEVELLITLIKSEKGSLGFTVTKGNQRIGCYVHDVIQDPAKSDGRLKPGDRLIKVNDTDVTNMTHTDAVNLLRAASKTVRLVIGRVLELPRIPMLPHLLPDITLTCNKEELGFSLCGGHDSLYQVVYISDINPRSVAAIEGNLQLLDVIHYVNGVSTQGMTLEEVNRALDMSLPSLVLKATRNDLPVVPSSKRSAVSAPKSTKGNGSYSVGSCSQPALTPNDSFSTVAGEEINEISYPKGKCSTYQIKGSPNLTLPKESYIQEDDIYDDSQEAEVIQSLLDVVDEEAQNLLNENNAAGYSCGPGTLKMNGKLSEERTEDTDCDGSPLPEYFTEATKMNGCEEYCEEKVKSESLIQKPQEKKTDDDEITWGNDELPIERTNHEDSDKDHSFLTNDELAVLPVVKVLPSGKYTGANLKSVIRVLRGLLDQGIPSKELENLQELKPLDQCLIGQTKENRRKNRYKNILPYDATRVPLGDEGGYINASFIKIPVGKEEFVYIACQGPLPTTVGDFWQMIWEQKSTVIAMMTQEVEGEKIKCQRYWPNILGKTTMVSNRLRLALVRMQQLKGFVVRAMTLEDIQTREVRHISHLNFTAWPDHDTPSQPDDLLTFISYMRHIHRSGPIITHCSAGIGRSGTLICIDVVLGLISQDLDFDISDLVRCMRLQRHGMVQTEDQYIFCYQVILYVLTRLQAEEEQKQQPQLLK
# Procedure, shortened: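 Cell-free assay of recombinant human PTPN13 with a fluorescent substrate, product separated by electrophoretic mobility shift and read 0.5 h after dosing. Primary screen at 25 uM in duplicate, then concentration-response up to 50 uM. Loss of signal fitted against DMSO.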
# [4] = molecular target: Tyrosine-protein phosphatase non-receptor type 14 (Homo sapiens) (UniProt Q15678); test: NVS_ENZ_hPTPN14: NovaScreen (NVS) Enzymatic Assay for human Protein Tyrosine Phosphatase Non-receptor Type 14 (PTPN14) (AID 2283206)
# Tyrosine-protein phosphatase non-receptor type 14 (Homo sapiens), sequence (Q15678 whole entry, looked up): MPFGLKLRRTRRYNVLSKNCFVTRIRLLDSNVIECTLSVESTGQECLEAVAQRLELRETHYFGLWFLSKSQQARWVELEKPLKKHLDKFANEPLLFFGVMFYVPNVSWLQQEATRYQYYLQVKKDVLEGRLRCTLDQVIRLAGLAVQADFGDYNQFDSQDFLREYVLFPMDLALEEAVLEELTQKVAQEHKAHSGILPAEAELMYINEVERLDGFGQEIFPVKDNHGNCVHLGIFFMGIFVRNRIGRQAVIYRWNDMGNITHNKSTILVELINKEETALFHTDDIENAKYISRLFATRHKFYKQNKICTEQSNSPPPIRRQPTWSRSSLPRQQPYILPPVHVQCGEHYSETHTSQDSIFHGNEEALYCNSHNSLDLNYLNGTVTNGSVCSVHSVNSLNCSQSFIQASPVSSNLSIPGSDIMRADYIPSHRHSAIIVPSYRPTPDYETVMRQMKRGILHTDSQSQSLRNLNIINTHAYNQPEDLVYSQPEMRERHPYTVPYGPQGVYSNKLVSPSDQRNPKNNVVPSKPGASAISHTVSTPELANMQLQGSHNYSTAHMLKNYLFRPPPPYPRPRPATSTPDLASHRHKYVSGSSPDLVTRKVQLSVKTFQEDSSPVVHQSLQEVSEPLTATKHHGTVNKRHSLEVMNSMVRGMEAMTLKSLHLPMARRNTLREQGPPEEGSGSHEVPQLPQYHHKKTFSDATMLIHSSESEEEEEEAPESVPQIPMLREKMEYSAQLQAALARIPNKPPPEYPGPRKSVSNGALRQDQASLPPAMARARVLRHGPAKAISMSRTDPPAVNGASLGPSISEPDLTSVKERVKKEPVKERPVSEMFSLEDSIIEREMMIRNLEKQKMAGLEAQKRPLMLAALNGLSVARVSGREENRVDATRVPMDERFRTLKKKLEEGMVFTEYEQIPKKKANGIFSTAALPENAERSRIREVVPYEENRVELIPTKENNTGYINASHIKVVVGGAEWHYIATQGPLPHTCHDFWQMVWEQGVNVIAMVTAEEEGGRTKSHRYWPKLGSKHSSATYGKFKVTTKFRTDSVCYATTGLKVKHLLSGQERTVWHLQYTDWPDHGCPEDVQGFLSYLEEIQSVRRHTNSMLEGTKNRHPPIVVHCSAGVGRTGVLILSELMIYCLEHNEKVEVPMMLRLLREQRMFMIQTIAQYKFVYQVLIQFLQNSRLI
# Procedure, shortened: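 Cell-free recombinant human PTPN14 with fluorescent substrate, read 0.5 h after dosing by fluorescence and electrophoretic mobility shift separating substrate from product. Primary screen at 25 uM in duplicate; hits run to 50 uM maximum; loss of signal versus DMSO.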
# [5] = molecular target: human Protein Tyrosine Phosphatase Non-receptor Type 9 (PTPN9), PTPN9 (gene 5780) (UniProt P43378); test: NVS_ENZ_hPTPN9: NovaScreen (NVS) Enzymatic Assay for human Protein Tyrosine Phosphatase Non-receptor Type 9 (PTPN9) (AID 2283209)
# human Protein Tyrosine Phosphatase Non-receptor Type 9 (PTPN9), PTPN9 (gene 5780), sequence (P43378 whole entry, looked up): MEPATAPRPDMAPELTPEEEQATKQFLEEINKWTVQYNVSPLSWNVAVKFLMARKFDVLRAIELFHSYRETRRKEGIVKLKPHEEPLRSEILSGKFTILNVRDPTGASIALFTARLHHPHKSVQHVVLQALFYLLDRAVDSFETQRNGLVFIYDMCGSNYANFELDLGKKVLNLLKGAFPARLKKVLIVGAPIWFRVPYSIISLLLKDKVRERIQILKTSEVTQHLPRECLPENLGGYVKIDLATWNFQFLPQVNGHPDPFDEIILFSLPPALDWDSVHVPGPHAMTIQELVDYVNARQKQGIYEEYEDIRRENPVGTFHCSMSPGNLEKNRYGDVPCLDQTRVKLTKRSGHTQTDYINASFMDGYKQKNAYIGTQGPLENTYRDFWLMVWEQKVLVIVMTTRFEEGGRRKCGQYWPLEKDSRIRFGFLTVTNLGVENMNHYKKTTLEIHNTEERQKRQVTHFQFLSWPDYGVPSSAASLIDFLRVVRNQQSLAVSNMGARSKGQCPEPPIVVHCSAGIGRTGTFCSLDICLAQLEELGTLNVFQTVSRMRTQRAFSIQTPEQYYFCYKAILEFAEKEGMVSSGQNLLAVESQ
# Procedure, shortened: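 Sf9-expressed enzyme in a cell-free assay, fluorescence read 1.33 h after dosing with mobility-shift separation of substrate and product. Tested at 25 uM in duplicate, then up to 50 uM; signal loss versus DMSO.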
structure (smiles),measurement,setting,value
CN(C)C(=O)NC1(c2ccccc2)CCN(CC[C@@]2(c3ccc(F)c(F)c3)CN(C(=O)c3ccccc3)CCO2)CC1,outcome,[1],inactive
O=C(NS(=O)(=O)/C=C/c1cccs1)c1ccc(F)cc1Br,outcome,[2],inactive
COc1ccc(OC(F)(F)F)cc1CN[C@H]1CCCN[C@H]1c1ccccc1,outcome,[3],inactive
same,outcome,[4],inactive
CCCCOC(=O)CCCCC(=O)OCCCC,outcome,[3],inactive
CC(C)NCC(O)c1ccc(O)c(O)c1 (stereo not drawn),outcome,[4],inactive
O=C(Oc1ccccc1)c1cccc(C(=O)Oc2ccccc2)c1,outcome,[5],inactive
O=C(O)CC(O)(CC(=O)O)C(=O)O,outcome,[5],inactive
